Assay results published in the supplement of paper PMC9262897, “Low-cost anti-mycobacterial drug discovery using engineered E. coli” (Nature Communications, 2022).
Structures can show the parent of a compound that is named as a salt. ± gives the standard deviation of the averaged measurements.

What was measured:
Assay in all cases: growth (OD600 after 10 h); higher = more growth (less inhibition)
[1] = tested on: E. coli TESEC Alr+ wild-type control; details: compound 0.1 mM; raw OD600 reference: median of DMSO wells 0.241, cell-free background 0.041
Experimental: (§1)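 TESEC Mtb Alr E. coli, or the Alr+ wild-type control, in 384-well plates with Prestwick library compounds at 0.1 mM and 1% DMSO, across arabinose induction levels of 1E3 to 1E7 nM. Growth is read as OD600 after 10 h at 37 °C in triplicate biological replicates.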

E. coli TESEC Mtb Alr [2] = details: compound 0.1 mM
Experimental: as §1

E. coli TESEC Mtb Asd = details: compound 0.1 mM
Experimental: (§2)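 TESEC E. coli strains in which the native enzyme is deleted and replaced by arabinose-inducible Mtb Asd, DapB, CysH or TrpD, each grown in its selective medium. Strains were screened against the Prestwick library at 0.1 mM and 1% DMSO in 384-well format at low and high arabinose induction. Growth is read as OD600 after 10 h in triplicate.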

E. coli TESEC Mtb DapB = details: compound 0.1 mM
Experimental: as §2

E. coli TESEC Mtb Alr [3] = details: compound 0.1 mM; remark: listed apart in the source
Experimental: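 TESEC Mtb Alr E. coli (ΔaraC ΔtolC ΔentC Δalr ΔdadX, arabinose-inducible Mtb Alr) or the Alr+ wild-type control strain, grown in defined M9-fructose medium without D-alanine in 96-well plates with Prestwick library compounds at 0.1 mM and 1% DMSO. Low Alr induction is 0.1 µM arabinose and high induction is 10 mM arabinose.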

[4] = arabinose 1000 nM, raw OD600 reference: median of DMSO wells 0.294, cell-free background 0.041
[5] = arabinose 10000 nM, raw OD600 reference: median of DMSO wells 0.264, cell-free background 0.041
[6] = arabinose 100000 nM, raw OD600 reference: median of DMSO wells 0.201, cell-free background 0.041
[7] = arabinose 1000000 nM, raw OD600 reference: median of DMSO wells 0.193, cell-free background 0.041
[8] = arabinose 10000000 nM, raw OD600 reference: median of DMSO wells 0.146, cell-free background 0.041
[9] = arabinose induction (level): High, raw OD600 reference: median of DMSO wells 0.331, cell-free background 0.041
[10] = arabinose induction (level): Low, raw OD600 reference: median of DMSO wells 0.417, cell-free background 0.041
[11] = arabinose induction (level): High, raw OD600 reference: median of DMSO wells […], cell-free background 0.041
[12] = arabinose induction (level): Low, raw OD600 reference: median of DMSO wells 0.227, cell-free background 0.041
[13] = arabinose 100 nM, raw OD600 reference: median of DMSO wells 0.413, cell-free background 0.052
[14] = arabinose 10000000 nM, raw OD600 reference: median of DMSO wells […], cell-free background 0.052

Row | SMILES | growth [1] | growth (E. coli TESEC Mtb Alr [2]; [4]) | growth (E. coli TESEC Mtb Alr [2]; [5]) | growth (E. coli TESEC Mtb Alr [2]; [6]) | growth (E. coli TESEC Mtb Alr [2]; [7]) | growth (E. coli TESEC Mtb Alr [2]; [8]) | growth (E. coli TESEC Mtb Asd; [9]) | growth (E. coli TESEC Mtb Asd; [10]) | growth (E. coli TESEC Mtb DapB; [11]) | growth (E. coli TESEC Mtb DapB; [12]) | growth (E. coli TESEC Mtb Alr [3]; [13]) | growth (E. coli TESEC Mtb Alr [3]; [14])
1 | CC1(C)NC(=O)N(c2ccc([N+](=O)[O-])c(C(F)(F)F)c2)C1=O [Nilutamide] | 0.216 ± 0.017 | 0.273 ± 0.0069 | 0.256 ± 0.003 | 0.189 ± 0.012 | 0.153 ± 0.0033 | 0.142 ± 0.0062 | 0.281 ± 0.1 | 0.399 ± 0.042 | 0.194 ± 0.012 | 0.252 ± 0.0066 | 0.396 ± 0.013 | 0.295 ± 0.017
2 | O=C1Cc2cc(CCN3CCN(c4nsc5ccccc45)CC3)c(Cl)cc2N1 [Ziprasidone  Hydrochloride] | 0.133 ± 0.0045 | 0.174 ± 0.008 | 0.249 ± 0.0058 | 0.195 ± 0.0098 | 0.179 ± 0.0086 | 0.201 ± 0.0095 | 0.418 ± 0.051 | 0.363 ± 0.035 | 0.222 ± 0.027 | 0.308 ± 0.076 | 0.378 ± 0.0087 | 0.338 ± 0.013
3 | Cc1ccc2c(c1)c1c3n2CCNC3CCC1 (stereo unspecified) [Pirlindole mesylate] | 0.215 ± 0.0049 | 0.252 ± 0.0064 | 0.262 ± 0.0058 | 0.182 ± 0.022 | 0.148 ± 0.003 | 0.165 ± 0.011 | 0.177 ± 0.0082 | 0.259 ± 0.028 | 0.18 ± 0.0019 | 0.201 ± 0.024 | 0.397 ± 0.0065 | 0.351 ± 0.011
4 | CN[C@H](CC(C)C)C(=O)N[C@H]1C(=O)N[C@@H](CC(N)=O)C(=O)N[C@H]2C(=O)N[C@H]3C(=O)N[C@H](C(=O)N[C@H](C(=O)O)c4cc(O)cc(O)c4-c4cc3ccc4O)[C@H](O)c3ccc(c(Cl)c3)Oc3cc2cc(c3O[C@@H]2O[C@H](CO)[C@@H](O)[C@H](O)[C@H]2O[C@H]2C[C@](C)(N)[C@H](O)[C@H](C)O2)Oc2ccc(cc2Cl)[C@H]1O [Vancomycin hydrochloride] | 0.0502 ± 0.0016 | 0.084 ± 0.073 | 0.03873 ± 0.00032 | 0.0413 ± 0.0026 | 0.0388 ± 0.00044 | 0.0471 ± 0.0044 | 0.0662 ± 0.0062 | 0.0563 ± 0.011 | 0.0659 ± 0.0035 | 0.0604 ± 0.0036 | 0.217 ± 0.15 | 0.0507 ± 0.00062
5 | Nc1nc(O)c2ncn(CCC(CO)CO)c2n1 [Penciclovir] | 0.25 ± 0.0069 | 0.31 ± 0.013 | 0.262 ± 0.0029 | 0.24 ± 0.042 | 0.18 ± 0.011 | 0.1665 ± 0.0015 | 0.228 ± 0.033 | 0.329 ± 0.033 | 0.226 ± 0.013 | 0.244 ± 0.02 | 0.411 ± 0.0086 | 0.36 ± 0.021
6 | C[C@H](CCC(=O)O)[C@H]1CC[C@H]2[C@@H]3C(=O)C[C@@H]4CC(=O)CC[C@]4(C)[C@H]3CC(=O)[C@]12C [Dehydrocholic acid] | 0.252 ± 0.0042 | 0.252 ± 0.062 | 0.25 ± 0.012 | 0.186 ± 0.022 | 0.183 ± 0.0057 | 0.138 ± 0.0079 | 0.329 ± 0.068 | 0.33 ± 0.07 | 0.196 ± 0.0059 | 0.236 ± 0.04 | 0.406 ± 0.0045 | 0.3 ± 0.0058
7 | NS(=O)(=O)c1cc2c(cc1Cl)N=CNS2(=O)=O [Chlorothiazide] | 0.254 ± 0.0047 | 0.29 ± 0.0056 | 0.268 ± 0.0056 | 0.212 ± 0.021 | 0.183 ± 0.0053 | 0.1414 ± 0.00081 | 0.433 ± 0.014 | 0.447 ± 0.045 | 0.193 ± 0.006 | 0.239 ± 0.024 | 0.403 ± 0.014 | 0.354 ± 0.0098
8 | CC1(C)S[C@@H]2[C@H](NC(=O)[C@H](N)c3ccc(O)cc3)C(=O)N2[C@H]1C(=O)O [Amoxicillin] | 0.242 ± 0.006 | 0.297 ± 0.0057 | 0.251 ± 0.0052 | 0.211 ± 0.033 | 0.186 ± 0.0034 | 0.14 ± 0.0024 | 0.358 ± 0.097 | 0.321 ± 0.037 | 0.217 ± 0.029 | 0.259 ± 0.046 | 0.422 ± 0.011 | 0.378 ± 0.0083
9 | CCc1c(C)[nH]c2c1C(=O)C(CN1CCOCC1)CC2 (stereo unspecified) [Molindone hydrochloride] | 0.221 ± 0.013 | 0.3135 ± 0.00076 | 0.251 ± 0.011 | 0.202 ± 0.018 | 0.166 ± 0.0061 | 0.1542 ± 0.0015 | 0.274 ± 0.06 | 0.36 ± 0.064 | 0.189 ± 0.0083 | 0.25 ± 0.025 | 0.409 ± 0.016 | 0.33 ± 0.017
10 | CC(CNC1CCCCC1)OC(=O)c1ccccc1 (stereo unspecified) [Hexylcaine hydrochloride] | 0.242 ± 0.016 | 0.303 ± 0.0092 | 0.273 ± 0.0072 | 0.191 ± 0.0085 | 0.173 ± 0.0098 | 0.1577 ± 0.0015 | 0.452 ± 0.026 | 0.489 ± 0.039 | 0.2 ± 0.027 | 0.233 ± 0.024 | 0.409 ± 0.016 | 0.309 ± 0.0087
11 | O=C(CCCN1CCN(c2ccccn2)CC1)c1ccc(F)cc1 [Azaperone] | 0.192 ± 0.0058 | 0.2624 ± 0.0023 | 0.294 ± 0.0053 | 0.164 ± 0.013 | 0.177 ± 0.0089 | 0.146 ± 0.0043 | 0.217 ± 0.017 | 0.326 ± 0.029 | 0.194 ± 0.0048 | 0.264 ± 0.05 | 0.423 ± 0.0076 | 0.304 ± 0.01
12 | c1ccc2c(c1)CCCC2C1=NCCN1 (stereo unspecified) [Tetrahydrozoline hydrochloride] | 0.237 ± 0.0097 | 0.297 ± 0.012 | 0.247 ± 0.0046 | 0.184 ± 0.015 | 0.174 ± 0.0044 | 0.14 ± 0.0055 | 0.435 ± 0.062 | 0.437 ± 0.03 | 0.203 ± 0.018 | 0.226 ± 0.031 | 0.4131 ± 0.0035 | 0.343 ± 0.01
13 | C1N2CN3CN1CN(C2)C3 [Methenamine] | 0.245 ± 0.011 | 0.287 ± 0.0055 | 0.275 ± 0.0029 | 0.198 ± 0.025 | 0.226 ± 0.0064 | 0.14 ± 0.0044 | 0.345 ± 0.048 | 0.33 ± 0.051 | 0.204 ± 0.0098 | 0.218 ± 0.035 | 0.41 ± 0.01 | 0.376 ± 0.0071
